# High-throughput results: PubChem, National Center for Advancing Translational Sciences (NCATS)
# Tau fibril ThT: qHTS for Inhibitors of Tau Fibril Formation, Thioflavin T Binding; recombinant tau K18 P301L, heparin-induced fibrillization, ThT fluorescence; Potency, µM (series often up to 57.4 µM), inactives show at the highest dose activity, negative = inhibition, usual class: inhibitors; 2.1% of 270,000 active; AID 1460, 2008; note: potency is the fitted concentration of half-maximal effect; nearly all actives have a fitted effect of over 55% in size
# Target sequence (P10636 561-689 P618L limits assumed): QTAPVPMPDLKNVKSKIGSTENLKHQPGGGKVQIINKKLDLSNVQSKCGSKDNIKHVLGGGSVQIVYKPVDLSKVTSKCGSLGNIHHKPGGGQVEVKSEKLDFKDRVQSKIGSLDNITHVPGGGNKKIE
#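 Aggregation was driven by heparin (20 uM final) acting on recombinant tau […] bearing P301L in 100 mM sodium acetate pH 7; fibrils were detected with Thioflavin T.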
# Tau fluor cs: Counterscreen qHTS for Inhibitors of Tau Fibril Formation, Fluorescence Polarization; tau K18 P301L Alexa594 fluorescence, heparin fibrillization; Potency, µM (top dose mostly 57.7 µM), for the others: top-dose activity change, negative = decrease; 0.93% of 280,000 active; note: potency is the fitted concentration of half-maximal effect; nearly all actives have a fitted effect of over 55% in size
#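 Human tau K18 P301L (15 uM unlabeled, 0.24 uM Alexa 594-labeled) in 100 mM sodium acetate pH 7 with 20 uM heparin, 6 hr at 37 C. ThT 30 uM added, 1 hr ambient; Alexa 594 FP and total fluorescence read at 555/632 nm.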
# Tau FP inhib: qHTS for Inhibitors of Tau Fibril Formation, Fluorescence Polarization. Microtubule-associated protein tau (Homo sapiens), P10636. K18 P301L tau heparin fibrillization, Alexa594 FP, 6 h. Potency, µM (highest dose often 57.7 µM), without a hit: at the top dose activity, negative = inhibition, hits mostly inhibitors. 0.39% of 280,000 active; note: potency is the fitted concentration of half-maximal effect; nearly all actives have a fitted effect of over 55% in size
#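 Recombinant K18 P301L […], labeled with Alexa 594 at 0.24 uM over 15 uM unlabeled; heparin inducer 20 uM final; 37 C, 6 hr; FP endpoint.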
# TRb SRC2 PPI: qHTS for Inhibitors of the Interaction of Thyroid Hormone Receptor and Steroid Receptor Coregulator 2. Thyroid hormone receptor beta (Homo sapiens), P10828. TRbeta-SRC2 peptide binding, fluorescence polarization; receptor liganded with 1 µM T3. Potency, µM (highest dose often 106 µM), for inactives: at the top dose activity change, negative = inhibition, most hits filed as inhibitors. 0.065% of 280,000 active. AID 1469, 2008;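 note: potency is the fitted concentration of half-maximal effect; plate controls were bound peptide for no effect and peptide without receptor for full effect; nearly all actives have a fitted effect of over 50% in size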
# Target sequence (P10828 whole entry, looked up): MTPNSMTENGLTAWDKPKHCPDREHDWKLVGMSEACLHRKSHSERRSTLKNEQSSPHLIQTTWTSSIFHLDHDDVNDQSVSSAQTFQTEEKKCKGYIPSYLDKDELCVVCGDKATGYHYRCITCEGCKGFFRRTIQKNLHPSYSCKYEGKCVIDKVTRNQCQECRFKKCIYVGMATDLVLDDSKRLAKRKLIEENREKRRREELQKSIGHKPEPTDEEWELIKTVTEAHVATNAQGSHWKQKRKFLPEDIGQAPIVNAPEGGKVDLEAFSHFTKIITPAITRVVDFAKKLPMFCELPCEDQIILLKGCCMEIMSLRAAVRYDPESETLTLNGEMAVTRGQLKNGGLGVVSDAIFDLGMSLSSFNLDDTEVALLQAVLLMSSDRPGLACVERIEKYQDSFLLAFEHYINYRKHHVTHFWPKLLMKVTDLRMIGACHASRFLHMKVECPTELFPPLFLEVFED
#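 A fluorescence polarization screen tested compounds at multiple concentrations against complex formation between 0.6 uM TRb ligand-binding domain and 20 nM Texas Red SRC2 peptide, with 1 uM T3 present; readout after 5 hr.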
# TR SRC2 fluor cs: Total Fluorescence Counterscreen for Inhibitors of the Interaction of Thyroid Hormone Receptor and Steroid Receptor Coregulator 2. 0.29% of 280,000 active. AID 1479, 2009. TRb/SRC2 Texas Red total fluorescence interference. Potency, µM (doses to about 106 µM), for the others: at the top dose fluorescence change, negative = quenching; active = well fitted curve in either direction with a large enough effect; inconclusive = small, poorly fitted or top-dose-only effect; note: potency is the fitted concentration of half-maximal effect
#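 Flags fluorescent or light-absorbing compounds by total fluorescence, S + 2P, at 555 nm excitation and 632 nm emission. Mixture: 20 nM Texas Red SRC2 peptide, 0.6 uM human TRb LBD, 1 uM T3, 5% DMSO; compound exposure 5 h at ambient temperature.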
# PNC inhibitor: High Content Assay for Compounds that inhibit the Assembly of the Perinucleolar Compartment; activity change (PNC), negative = inhibition, % at 10 µM; PC3M PTB-GFP, PNC prevalence imaging, 16 h; hits give low values; 3.1% of 140,000 active; AID 2417, 2010;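 active = readout at or below -70, meaning at least 70% loss of cells showing the perinucleolar compartment, a nuclear body marking cancer cells; inconclusive = readout between -30 and a set limit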;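 note: plate controls were DMSO wells for no effect and camptothecin positive control wells for full effect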
#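 Compounds are pinned in duplicate onto adhered PC3M cells stably expressing GFP-tagged PTB and incubated 16 h at 37 C. Cells are then fixed, nuclei stained with Hoechst, and PNC-positive cells counted.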
# Numbers without * were called inactive; ? = inconclusive; / = no result given; [ ] = remark or other dose. Shown are actives, neighbours in structure and some others; about 4.6% of the full set was active somewhere. Unless noted, calls come from the whole dose curve; as a rule, active = well fitted curve in the direction sought with a large enough effect; inconclusive = small, poorly fitted or top-dose-only effect, or another doubt; inactive = no such curve, though single readings can be large; an effect the other way counts as inactive or inconclusive. Unless noted, % is set by controls: 0 for no effect and ±100 for the full control effect.
SMILES,Tau fibril ThT,Tau fluor cs,Tau FP inhib,TRb SRC2 PPI,TR SRC2 fluor cs,PNC inhibitor
Cc1c(N=Nc2c(-c3ccc([N+](=O)[O-])cc3)[nH]n(C(N)=S)c2=O)cccc1[N+](=O)[O-],8.9µM*,?,?,-7%,-3%,/
Cn1cccc1/C=C1\CCC/C(=C\c2cccn2C)C1=O,5µM*,?,8%,9%,-1%,9
COc1ccc(OC)c(/C=C/C(=O)N2C(=O)c3cccc(N)c3C2=O)c1,14µM*,-18%,?,-7%,0%,17
O=C1OC2(c3cc(Br)c(O)c(Br)c3Oc3c2cc(Br)c(O)c3Br)c2c(Cl)c(Cl)c(Cl)c(Cl)c21,/,/,/,2.5µM*,?,/
COc1cccc(-c2nc(SCC(=O)Nc3ccc4c(c3)OCO4)c(-c3ccccc3)[nH]2)c1,?,7.9µM*[quencher],-6%,-6%,-1%,/
Fc1ccc(NC(=S)NCCc2ccc(Cl)cc2)cc1,7%,?,?,3%,0%,3
CCc1cc2c(N3CCCCC3)ncnc2s1,-2%,-8%,-4%,-13%,0%,34
COc1ccccc1N1CCN(C(=O)/C=C/c2cccs2)CC1,5%,2%,-8%,1%,-2%,-16
CNC(=O)c1c(NC(=O)Cc2coc3ccc(C)cc23)sc2c1CCCC2,?,?,-5%,-1%,?,/
CCOC(=O)c1c(NC(=O)C2C3C=CC(C3)C2C(=O)O)sc2c1CC(C)CC2 (stereo not drawn),-10%,3%,-5%,4%,0%,/
O=C(/C=C/c1ccc(Br)cc1)NC(=S)NNC(=O)c1ccco1,16µM*,-29%,1%,-6%,-1%,5
CCOc1ccccc1NC(=O)c1cn(C2CCCCC2)c(=O)c2c1c1ccccc1n2C,-12%,-9%,3%,-4%,0%,/
O=C(CSc1c2c(nc3ccc(Cl)cc13)CCCC2)N1CCCCC1,?,-13%,12%,-3%,-2%,/
CCOC(=O)c1[nH]c(C)c(C(=O)N2CCN(c3ccc(F)cc3)CC2)c1C,-10%,-5%,10%,5%,-2%,-28
COCCn1c(SCC(=O)Nc2cc(Cl)ccc2OC)nc2c([nH]c3ccccc32)c1=O,2%,-17%,-7%,11%,4%,/
CO[C@H]1C[C@@H](O[C@@H]2[C@H](C)[C@H](O[C@@H]3O[C@@H](C)C[C@@H](N(C)C)[C@@H]3O)[C@H](C)C[C@]3(CO3)C(=O)[C@H](C)[C@H](O)[C@H](C)[C@H](C)OC(=O)[C@@H]2C)O[C@@H](C)[C@H]1O,/,/,/,0%[53 µM],-3%[53 µM],/
COc1cccc(C2CC(=O)N3CN(C4CCCCC4)CSC3=C2C#N)c1 (stereo not drawn),35µM*,-24%,?,0%,-1%,/
O=[N+]([O-])c1ccc(Oc2cccnc2)nc1,0%,4%,-2%,2%,-1%,/
Oc1csc(Cc2nc(-c3ccc(-c4ccccc4)cc3)cs2)n1,?,-29%,5%,1%,-4%,-2
O=C(COc1ccc(Cl)cc1)N1CCN(S(=O)(=O)c2ccccc2)CC1,-11%,-7%,4%,0%,-3%,22
O=C(NCc1ccco1)C12CN(Cc3ccccc3)CC1C(c1cccc([N+](=O)[O-])c1)=NO2 (stereo not drawn),-16%,-17%,-2%,-5%,0%,-86*
COc1ccc2[nH]c3c(C)c4ccncc4c(C)c3c2c1,3.5µM*,?,-8%,-5%,-11%,/
Cc1[nH]c2ccccc2c1/C=N/NC(=S)NCc1ccccc1,?,13µM*[quencher],-8%,6%,-6%,/
COc1cc(OC)c(NC(=O)n2ncc3cc(Cl)ccc32)cc1Cl,-7%,-21%,-6%,-5%,-2%,/
CN1C(=O)/C(=C/c2cn(CC(=O)NCc3ccco3)c3ccccc23)NC1=S,13µM*,?,?,7%,-1%,/
SMILES,Tau fibril ThT,Tau fluor cs,Tau FP inhib,TRb SRC2 PPI,TR SRC2 fluor cs,PNC inhibitor
Cc1ccc(/C=C2\CCC3=C2OC(N)=C(C#N)C3c2ccc(C)cc2)cc1 (stereo not drawn),?,-18%,-11%,-5%,0%,?
COc1ccccc1C1C2=C(N=c3s/c(=C/c4cccc(OCC(=O)O)c4)c(=O)n31)c1ccccc1CC2 (stereo not drawn),16µM*,?,?,7%,-5%,170
CCOC(=O)c1nn(-c2ccccc2C)c(=O)c2c(N)scc12,16µM*,-26%,18µM*,-3%,-1%,/
O=C(COc1ccc(-c2nnco2)cc1)N1CCN(S(=O)(=O)c2ccccc2)CC1,4%,7%,2%,3%,-2%,-81*
COc1ccccc1NC(=O)CN1CCN(CC(=O)Nc2ccc(Cl)c(C(F)(F)F)c2)CC1,-6%,-24%,-7%,-5%,-3%,-22
Cc1cc(C)c2c(NC(=O)CCl)nn(C)c2n1,-1%,6%,8%,0%,-7%,/
CNC(=O)Nc1cccc(C(F)(F)F)c1,2%,0%,-3%,-10%,-4%,-100*
CNC(=S)N1CCN(c2ccccc2OC)CC1,-18%,-1%,6%,-6%,-1%,33
Cc1sc(NC(=O)c2oc3ccccc3c2C)c(C#N)c1C,-12%,-7%,1%,1%,2%,9
COc1cccc(C(=O)N2CCCc3ccccc32)c1,-3%,0%,7%,-12%,-1%,-85*
CCOC(=O)C1CCN(S(=O)(=O)c2ccc(C)c(C)c2)CC1,1%,7%[2.34 µM],-5%,0%,6%,/
COc1ccc(Br)cc1C(=O)N/N=C/c1ccc2c(c1)n(C)c(=O)n2C,-5%,3%,-7%,-8%,-2%,-82*
CCOc1ccc(NC(=O)CCSc2ccc(C)cc2)cc1,-11%,-18%,3%,13%,4%,12
O=C1C(Cl)=C(NCCN2CCOCC2)C(=O)c2ncccc21,13µM*,?,?,?,-16%,/
COc1ccc(N=C2NC(=O)/C(=C\c3ccco3)S2)cc1,10µM*,?,-6%,4%,-28%,/
CCC(Sc1nc(N)c(NC(=O)c2ccc(OC)c(OC)c2)c(=O)[nH]1)C(=O)OC (stereo not drawn),-2%,3%,1%,3%,-4%,?
CC(=O)Nc1ccc(C2=NNC(=Nc3cccc(S(=O)(=O)N(C)C)c3)SC2)cc1,7.9µM*,14µM*[quencher],?,-4%,-10%,/
O=c1ccc2cc3c([nH]c4ccc(Br)cc43)oc-2c1O,14µM*,?,?,0%,-13%,2
CCOC(=O)c1c(-c2cccs2)csc1NC(=O)CC(C)C,-11%,-11%,-7%,-16%,2%,12
